Pf growth 96h: P. falciparum growth inhibition at 96 hours | P. falciparum luciferase reporter growth, 96 h | AID 504834 | 320,000 tested, 6.9% active | Potency, µM (highest dose often 28.7 µM), for the others: at the highest dose activity change, negative = inhibition, most hits filed as inhibitors; note: % is set by controls: 0 for no effect and ±100 for the full control effect
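Infected RBCs, 2% Hct / 0.05% parasitemia final; luciferase-reporter P. falciparum; cpd 96 h, 37 C, 5% CO2; luciferase detection reagent; luminescence.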
AMA1-RON2 inh: AMA1-RON2 (P. falciparum) interaction inhibition; AlphaScreen AMA1-biotinylated RON2 peptide binding; Potency, µM (titrated, usually from 58.2 µM), for the others: at the top dose activity change, negative = inhibition, hits mostly inhibitors; 360,000 tested, 0.2% active; AID 720542;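 note: 0% = vehicle wells and -100% = peptide control; nearly all actives have a fitted effect of over 45% in size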
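AMA1 (3D7) with his tag at 25 nM final met compounds first, then biotinylated RON2 peptide at 25 nM; detection used donor plus acceptor beads, 10 µg/mL apiece, read by AlphaScreen after 30 min at room temperature.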
Pf growth 48h: P. falciparum growth inhibition at 48 hours (one generation). 310,000 tested, 5.9% active. AID 504832. P. falciparum luciferase growth in erythrocytes, 48 h. Potency, µM (series often up to 28.7 µM), for inactives: top-dose activity change, negative = inhibition, most hits filed as inhibitors; note: % is set by controls: 0 for no effect and ±100 for the full control effect
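Luminescence readout; reporter = integrated firefly luciferase in P. falciparum. RBC culture at 2% hematocrit, 0.1% parasitemia final, 37 C/5% CO2; decreased signal taken as growth inhibition.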
SARS PLP yeast: inhibitors of SARS-CoV papain-like protease in yeast; S. cerevisiae expressing SARS-CoV PLpro, growth rescue; 330,000 tested, 0.19% active; Potency, µM (top dose mostly 32.9 µM), without a hit: top-dose activity, positive = growth rescue, hits mostly activators; AID 485353; calls by dose curve; note: 0% is about no effect; nearly all actives have a fitted effect of over 55% in size
Starred values were filed as active, the others as inactive; ? = inconclusive; / = no result shown; [ ] = remark or other dose. The list is not random: actives were taken first. Their share in the collection is about 9.4%. Unless noted, calls come from the whole dose curve; as a rule, active = well fitted curve in the direction sought with a large enough effect; inconclusive = small, poorly fitted or top-dose-only effect, or another doubt; inactive = no such curve, though single readings can be large; an effect the other way counts as inactive or inconclusive. Potency is the fitted concentration of half-maximal effect.

SMILES	Pf growth 96h	AMA1-RON2 inh	Pf growth 48h	SARS PLP yeast
C#CCOCCOCCOCCNc1nc(N2CCN(C(=O)CCCCCCCCCCNC(=O)[C@H]([C@@H](C)CC)n3cc(CCCCN=C(N)N)nn3)CC2)nc(N2CCN(C(=O)CCCCCCCCCCNC(=O)[C@@H]([C@H](C)O)n3cc(C)nn3)CC2)n1	?	?	1.85µM*	3.0%
CCc1ccc(/C=C/C(=O)c2c(C)cc(C)[nH]c2=O)cc1	-20.4%	-5.5%	9.28µM*	-6.5%
O=C(CSc1nc2ccccc2c(=O)n1CCCN1CCOCC1)Nc1ccc(F)c(Cl)c1	/	-12.9%	/	-4.0%
CC(=O)N1CCN(C(=O)c2cc(S(=O)(=O)N3CCCCC3)ccc2Cl)CC1	12.9%	5.0%	-9.0%	/
OC1CCN(c2c3c(nc4cc(-c5cccc(F)c5)nn24)CCCC3)CC1	18.8%	5.5%	9.28µM*	-36.4%
Cc1noc(C)c1S(=O)(=O)N1CCCC(C(=O)NCc2ccccc2Cl)C1 (centres undefined)	5.86µM*	-5.9%	1.4%	-20.3%
COc1ccc(CC(=O)Oc2ccc(C#N)cc2)cc1	?	-1.4%	0.0%	-0.5%
O=C(Nc1cc(S(=O)(=O)N2CCCCC2)ccc1Cl)C1=NN(c2ccccc2)C(=O)CC1	?	0.3%	?	-3.9%
Cc1cc(C)cc(C(=O)NC(=S)Nc2ccc3c(c2)OCCO3)c1	0.928µM*	0.5%	145.4%	5.9%
Cc1sc2nc(CSc3ccccc3)nc(NCCN(C)C)c2c1C	5.86µM*	-7.6%	?	21.2%
CC(=O)Nc1ccc(C(=O)NCCN2CCOCC2)cc1	8.0%	7.0%	-23.3%[0.00184 µM]	-1.3%
CCC1CCCCN1C(=S)NC(=O)c1ccc(F)c(S(=O)(=O)N2CCOCC2)c1 (centres undefined)	?	76.3%	-9.6%	-0.8%
CCN(CC)C1=CC(=[N+]2CCCC2)CC(C)(C)C1	0.37µM*	-4.4%	1.31µM*	?
COc1ccc(CN(C)CC(=O)Nc2ccccc2-c2ccccc2)c(OC)c1	?	1.0%	10.4µM*	-1.4%
Cc1cccc(NC2=Nc3ccccc3N3C2=Nc2c(c(C)nn2-c2ccccc2)C3c2ccc(O)c(O)c2)c1 (centres undefined)	11.7µM*	?	?	3.2%
COc1cccc(C2CN(c3ccc(F)cc3F)N=C2c2cccs2)c1OC (centres undefined)	11.7µM*	118.9%	5.86µM*	6.3%
CCOC(=O)c1csc(-n2nc(C)cc2C(F)(F)F)n1	10.9%	8.3%	?	1.0%
COc1ccc(N(CC(=O)NC2CCCC2)C(=O)Cn2nnc(-c3ccc(C)cc3)n2)cc1OC	10.4µM*	-0.4%	?	5.1%
CCN(C(=O)CN1CCCCCC1)c1c(N)n(Cc2ccccc2)c(=O)[nH]c1=O	/	-4.7%	/	-0.6%
CCN1C(=O)[C@H]2[C@@H](c3ccc(C)cc3)N3C(=O)N(c4ccc(OC)cc4)C(=O)[C@@]3(Cc3ccc(Cl)cc3)[C@H]2C1=O	?	3.6%	-29.2%	4.6%
Cc1ccc(NS(=O)(=O)c2cccc(C(=O)NCCc3c[nH]c4ccccc34)c2)c(C)c1	?	-8.9%	?	-1.9%
O=[N+]([O-])c1cc(/C=N\Nc2nc(-c3ccccc3)cs2)ccc1O	30.6%	14.8%	11.7µM*	1.5%
C[C@@H]1CN([C@H](C)CO)C(=O)CCCn2nncc2CO[C@H]1CN(C)C	/	-0.1%	/	/
CC1Cn2c(CCc3ccccc3)nnc2S1 (centres undefined)	?	4.1%	46.3%	4.7%
CCCNC(=S)N1CCN(C(c2ccccc2)c2ccccc2)CC1	?	-6.4%[11.6 µM]	?	-8.7%
SMILES	Pf growth 96h	AMA1-RON2 inh	Pf growth 48h	SARS PLP yeast
CCOc1ccc(Br)cc1CNCc1cccnc1	?	-2.9%	-14.5%	-6.2%
C[N+]1(C)CCC(=C(c2ccccc2)c2ccccc2)CC1	5.86µM*	-5.4%	4.15µM*	5.4%
COc1cc2c(cc1OC)-c1cc(=Nc3c(C)cc(C)cc3C)n(C)c(=O)n1CC2	0.757µM*	/	0.675µM*	/
CCOc1ccc(NC(=O)CN(C)C(=O)c2n[nH]c(=O)c3ccccc23)cc1OCC	13.3%	-0.5%	?	-2.8%
CN(CC(=O)Nc1ccc(F)cc1)c1ccc(S(=O)(=O)N2CCCCC2)cc1[N+](=O)[O-]	?	-6.8%	?	16.0%
CCC(C)Sc1nc(O)c(Cc2ccccc2)c(=O)[nH]1 (centres undefined)	2.62µM*	7.5%	/	8.5%
CC(=O)NC1(c2nnnn2CCOC(=O)Nc2ccc(Cl)cc2)CCCC1	-13.0%	0.1%	-0.8%	-0.1%
CN(/N=C/c1cc(Br)cc(Br)c1O)c1cccc(C(F)(F)F)n1	?	30.3%	4.15µM*	-7.1%
CCOC(=O)C(C(=O)c1ccccc1)C1CC(C)NC(=S)N1 (centres undefined)	13.2%	0.4%	12.4%	5.9%
C=C(C)COc1ccc(-c2ncncc2-c2ccccc2OC)c(O)c1	?	4.4%	13.1µM*	-10.0%
Cc1cc(SCC(=O)NN)c2cc(Br)ccc2n1	?	78.7%	14.7µM*	0.9%
CCOc1ccc(CCN2C(=S)N([C@@H](CC(C)C)CN3CCC[C@@H]3CN3C(=S)NC[C@@H]3CC(C)C)C[C@@H]2Cc2ccc(O)cc2)cc1	/	5.2%	/	/
N#Cc1ccc(OCC(=O)N2CCN(S(=O)(=O)c3cccc(Cl)c3)CC2)cc1	9.28µM*	20.5%	?	4.3%
C/C(=C\c1ccc(Br)cc1)C(=O)c1c(C)cc(C)[nH]c1=O	10.4µM*	-0.4%	14.7%	4.1%
COCCCOc1ccnc(CS(=O)c2nc3ccccc3[nH]2)c1C (centres undefined)	57.0%	62.0%	40.0%	-17.9%
COc1cc2c(cc1OC)C(COc1ccccc1OC)N(C(=O)C(C)C)CC2 (centres undefined)	10.4µM*	-4.0%	?	1.2%
COc1ccc(Cl)cc1N/C(N)=N/c1nc(CSc2ccc(C)cc2)cc(=O)[nH]1	?	5.4%	/	20.4%
CC(=O)N1CCc2c(sc3c2c(=O)n(Cc2ccccc2)c(=O)n3CC(=O)NCC2CCCO2)C1 (centres undefined)	15.0%	-1.4%	0.37µM*	1.0%
CSc1ccc(CNC(=O)C2CCC(=O)N(CC3CCCCC3)C2)cc1 (centres undefined)	/	0.0%	/	/
COC(=O)c1[nH]c2cc(OC)ccc2c1NC(=O)CCN1CCN(c2cccc(C)c2C)CC1	-4.8%	-0.6%	2.62µM*	-0.5%
O=C(NC1CCCCC1)N(Cc1cc2cc3c(cc2[nH]c1=O)OCCO3)C1CCCCC1	5.86µM*	3.6%	/	7.4%
COc1ccc(C(=O)/C(C#N)=N/Nc2ccccc2[N+](=O)[O-])cc1	7.7%	-18.9%	26.3%	18.5%
CC(C)(C)c1ccc(CN2C(=O)CSC2=O)cc1	?	3.8%	-20.4%	-6.0%
CC(NC(=O)c1ccccc1F)c1nnc(SCC(=O)Nc2nccs2)n1C (centres undefined)	18.6%	0.0%	3.7%	-3.3%
CC1(C(=O)NCC(F)(F)F)CCN1C(=O)C1(c2ccccc2)CC1 (centres undefined)	/	-6.3%	/	/
